The values below come from PubChem BioAssay AID1347418 (Sanford-Burnham Center for Chemical Genomics, 2020).

About 750 (58%) of roughly 1,300 compounds were called active. This is one part of the list. Values without a mark were called inactive.

Sequence of Sulfhydryl oxidase 1 (Homo sapiens) (O00391 whole entry, looked up): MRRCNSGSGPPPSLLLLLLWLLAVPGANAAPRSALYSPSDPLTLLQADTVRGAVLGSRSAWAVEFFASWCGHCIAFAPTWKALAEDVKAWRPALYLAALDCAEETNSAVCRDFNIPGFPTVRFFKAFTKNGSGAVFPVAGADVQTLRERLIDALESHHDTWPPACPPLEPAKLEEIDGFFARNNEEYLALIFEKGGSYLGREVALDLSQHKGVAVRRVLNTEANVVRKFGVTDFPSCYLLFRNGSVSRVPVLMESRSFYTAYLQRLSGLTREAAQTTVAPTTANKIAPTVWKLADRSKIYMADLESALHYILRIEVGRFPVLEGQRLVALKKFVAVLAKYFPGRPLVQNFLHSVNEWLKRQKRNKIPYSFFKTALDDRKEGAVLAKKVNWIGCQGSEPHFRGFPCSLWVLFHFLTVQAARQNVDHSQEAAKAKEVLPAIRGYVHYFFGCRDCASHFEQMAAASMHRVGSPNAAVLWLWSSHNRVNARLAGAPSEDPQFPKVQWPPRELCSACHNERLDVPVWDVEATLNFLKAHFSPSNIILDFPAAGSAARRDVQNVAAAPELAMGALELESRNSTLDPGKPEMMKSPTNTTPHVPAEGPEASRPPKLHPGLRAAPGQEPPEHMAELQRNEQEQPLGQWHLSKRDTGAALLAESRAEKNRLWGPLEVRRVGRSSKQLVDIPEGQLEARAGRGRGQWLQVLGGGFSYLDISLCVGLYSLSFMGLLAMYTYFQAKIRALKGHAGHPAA

This assay concerns the target Sulfhydryl oxidase 1 (Homo sapiens) (UniProt O00391). Nature of the assay: inhibition of human sulfhydryl oxidase QSOX1 – biochemical, ROS-Glo H2O2 luminescence, HTS, primary screen (AID 1347418). The following applies: recombinant QSOX1, ROS-Glo H2O2 luminescence; at 12.5 µM; stronger effect = higher value; active = any value above zero.
The term inhibition denotes the change of the read-out against control, counted positive when it falls. For `C[C@](Cc1ccc(O)c(O)c1)(NN)C(=O)O`, the inhibition was 10.8% (active).
On to `CCCNC(=O)NS(=O)(=O)c1ccc(Cl)cc1`, for which the inhibition was 0.2% (active).
The same measure for `C#CCCN`: 0.1% (active); for `CCCC[C@@]1(C2CCCC2)Cc2cc(OCC(=O)O)c(Cl)c(Cl)c2C1=O`: 4.2% (active).
As for `N[C@H](CCCP(=O)(O)O)C(=O)O`, the figure is -1.3%; as for `O=C(O)C1=CCCN(CCON=C(c2ccccc2)c2ccccc2)C1`, 1.1% (active).
The same measure for `CCCNCC(O)COc1ccccc1C(=O)CCc1ccccc1` (stereo not drawn): -7.1%; for `C=C/C(C)=C/[C@@]1(C)SC(=O)C(C)=C1O`: -4.2%; for `Nc1ccc(S(=O)(=O)Nc2ccnn2-c2ccccc2)cc1`: -1.7%.
Regarding `C[C@H](O)C(=O)C1=Nc2c(nc(N)[nH]c2=O)NC1`, the inhibition was 0.2% (active).
The same measure for `O=C(O)CCC/C=C\C[C@@H]1[C@@H](/C=C/[C@H](O)C2Cc3ccccc3C2)[C@@H](F)C[C@@H]1O`: 7.1% (active); for `C#CCN(C)Cc1ccccc1`: -0.7%; for `OCC1O[C@H](O)C(Cl)C(O)C1O` (stereo partly drawn): 4.9% (active).
As for `Cc1ccc(N(CC2=NCCN2)c2cccc(O)c2)cc1`, the figure is 34.7% (active); as for `CCO/C([O-])=N/c1c[n+](N2CCOCC2)no1`, -1.5%.
The same measure for `NC(=O)OCC(COC(N)=O)c1ccccc1`: 1.7% (active); for `COc1ccccc1N1CCN(CC(O)COc2cccc3ccccc23)CC1` (stereo not drawn): 8.9% (active); for `COc1nc(C)nc(Cl)c1NC1=NCCN1`: -8.3%.
`O=C1c2ccccc2-c2n[nH]c3cccc1c23`: the inhibition is 12.7% (active).
As for `CC(N)=O`, the figure is 4.6% (active); as for `CCCCOC(=O)NS(=O)(=O)c1sc(CC(C)C)cc1-c1ccc(Cn2c(CC)nc3c(C)cc(C)nc32)cc1`, 2.7% (active); as for `CC(C)(C)NCC(O)c1ccc(O)c(CO)c1` (stereo not drawn), 5.3% (active).
As for `NS(=O)(=O)C1=[C+]C=[C+]c2c1c([N+](=O)[O-])cc1nc([O-])c([O-])nc21`, the figure is -4.9%; as for `NCC(O)C1CCCCCCC1` (stereo not drawn), 11.2% (active); as for `CN(C)CCOC(c1ccccc1)c1ccccc1`, 4.3% (active).
Take `N[C@H](C(=O)O)c1cc(O)cc(O)c1`: the inhibition was -6.1%.
For `CNc1ncnc2c1ncn2[C@H]1C[C@H](OP(=O)(O)O)[C@@H](COP(=O)(O)O)O1`, the inhibition was -3.3%.
The same measure for `NCCCS(=O)(=O)O`: 4.4% (active); for `CSc1ccc(C(=O)c2[nH]c(=O)[nH]c2C)cc1`: -1.7%; for `Cc1cccc(C)c1OCC(N)C(C)C` (stereo not drawn): 4.5% (active).
Consider `O=c1cc(-c2ccc(O)cc2)oc2cc(O)cc(O)c12`, for which the inhibition was 15.3% (active).
As for `Cn1ncc(S(=O)(=O)Cc2ccccc2)c(Br)c1=O`, the figure is -5.4%; as for `O=C(O)C1=CCCNC1`, -2.5%.
Consider `N[C@@H](Cc1c[nH]c2ccccc12)C(=O)O`, for which the inhibition was -0.2%.
As for `CC(C)(Oc1ccc(C2CC2(Cl)Cl)cc1)C(=O)O` (stereo not drawn), the figure is 2.5% (active).
The same measure for `Nc1ncnc2c1ncn2C1CCCC1`: -9.6%.
The same measure for `CC(=O)N[C@H]1[C@H]([C@H](O)[C@H](O)CO)OC(C(=O)O)=C[C@@H]1O`: 10.4% (active); for `Cc1cc2c(cc1Cl)N(C(=O)Nc1ccnc3ccccc13)CC2`: 16.8% (active); for `COc1cc([C@@H]2c3cc4c(cc3[C@@H](O[C@@H]3O[C@@H]5CO[C@@H](C)O[C@H]5[C@H](O)[C@H]3O)[C@H]3COC(=O)[C@H]23)OCO4)cc(OC)c1O`: 0%.
Turning to `NCCCC(=O)O`, the inhibition was -4%.
As to `CCCc1c(OCCCOc2ccc(OCC(=O)O)cc2)ccc(C(C)=O)c1O`, the inhibition is 4.1% (active).
For the molecule `O=C1NC(=O)c2cc(Nc3ccccc3)c(Nc3ccccc3)cc21`, the inhibition was 44.9% (active).
For the molecule `COc1cc(NS(C)(=O)=O)ccc1Nc1c2ccccc2nc2ccccc12`, the inhibition is 42.7% (active).
The same measure for `CC(C)COC(=O)OCN1C(=O)CN(CCN2CC(=O)N(COC(=O)OCC(C)C)C(=O)C2)CC1=O`: 2.6% (active); for `C[C@]12CCC(=O)C=C1CC[C@@H]1[C@@H]2[C@@H](O)C[C@@]2(C)[C@H]1CC[C@]2(O)C(=O)CO`: -7.5%.
On to `CC1=C(/C=C/C(C)=C/C=C/C(C)=C/C(=O)O)C(C)(C)CCC1`, for which the inhibition is 2.4% (active).
The same measure for `Nc1nc(Nc2ccccc2)nc2c1ncn2[C@@H]1O[C@H](CO)[C@H](O)C1O` (stereo partly drawn): -2.6%; for `COc1ccc(NC=O)c(C(=O)CCNC(C)=O)c1`: -0.8%; for `CCN(CC)CCCC(C)Nc1c2ccc(Cl)cc2nc2ccc(OC)cc12` (stereo not drawn): 0.7% (active).
Turning to `CCOC(=O)C12CC1/C(=N/O)c1ccccc1O2` (stereo not drawn), the inhibition is 0.7% (active).
As for `CCCCCCCCCCCCCCCC(=O)NCCO`, the figure is -1.3%; as for `CN(C)c1cc2c(Nc3ccc4c(cnn4Cc4ccccc4)c3)ncnc2cn1`, -0.7%; as for `Cc1cc(C)c(/C=C2\C(=O)Nc3ccccc32)[nH]1`, 36.3% (active).
The same measure for `Brc1c(Br)c(Br)c2[nH]cnc2c1Br`: 3.9% (active); for `CN[C@H](CC(=O)O)C(=O)O`: 2.3% (active).
As for `CCOC(=O)[C@H](CCc1ccccc1)N[C@@H](C)C(=O)N1[C@H](C(=O)O)C[C@H]2CCCC[C@@H]21`, the figure is 2.6% (active).
Turning to `O=C(c1cc(O)c(O)c([N+](=O)[O-])c1)c1ccccc1F`, the inhibition is 14.2% (active).
As for `COc1cc2c(CCNC(C)=O)c[nH]c2cc1O`, the figure is 45.2% (active).
As for `CSc1ccc2c(c1)C(N1CCN(C)CC1)Cc1ccccc1S2` (stereo not drawn), the figure is -0.9%.
As for `CCCN1C[C@H](CSC)C[C@@H]2c3cccc4[nH]cc(c34)C[C@H]21`, the figure is 7.8% (active); as for `O=C1N=C([O-])CN1/N=C/C1=C[C+]=C(c2ccc([N+](=O)[O-])cc2)O1`, 3.6% (active).
Regarding `NC(C(=O)N[C@@H]1C(=O)N2C(C(=O)O)=C(Cl)CS[C@H]12)c1ccccc1` (stereo partly drawn), the inhibition is 0.4% (active).
With `CC(C)c1ccc2c(c1)c(SC(C)(C)C)c(CC(C)(C)C(=O)O)n2Cc1ccc(Cl)cc1`, the inhibition is 8.9% (active).
As for `C[C@]12CC[C@@H]3c4ccc(O)cc4CC[C@H]3[C@@H]1CCC2=O`, the figure is -1.6%; as for `CC(C(=O)O)c1cccc(C(=O)c2ccccc2)c1` (stereo not drawn), -2.4%; as for `O=[N+]([O-])c1ccc(-c2nc(-c3ccc(F)cc3)c(-c3ccncc3)[nH]2)cc1`, 6.9% (active).
As for `Cn1ccc2cc3c(cc21)CCN3C(=O)Nc1cccnc1`, the figure is -2.2%; as for `NC(N)=N[C@@H](CCC(=O)O)C(=O)O`, 0.9% (active).
The same measure for `CCCCCCCCCCCCCCC[C@H](O)[C@H](N)CO`: 7.8% (active); for `CCCCC#Cc1nc(NC)c2ncn([C@@H]3O[C@H](CO)C(O)[C@@H]3O)c2n1` (stereo partly drawn): -4.5%.
With `CN=c1nc(-c2ccccc2)n(-c2ccccc2)s1`, the inhibition was -4.5%.
As for `O=C1/C(=C/c2ccsc2)CC/C1=C\c1cccs1`, the figure is 3.3% (active); as for `CC(/C=C/c1cccc(Oc2ccc(F)cc2)c1)N(O)C(N)=O` (stereo not drawn), 2.4% (active).
Turning to `COc1cccc(OC)c1OCCNCC1CSc2ccccc2O1` (stereo not drawn), the inhibition is -0.7%.
As for `COC(=O)Nc1nc2ccc(C(=O)c3cccs3)cc2[nH]1`, the figure is -0.8%.
`CC(=O)OCC1=C(C(=O)O)N2C(=O)[C@@H](NC(=O)Cc3cccs3)[C@H]2SC1`: the inhibition is 1% (active).
As for `CSC(=N)N`, the figure is -7.4%; as for `Cn1c(=O)c2[nH]c(-c3ccc(S(=O)(=O)O)cc3)nc2n(C)c1=O`, -2.4%.
As for `C=CCN1CCc2cc(O)c(O)cc2C(c2ccccc2)C1` (stereo not drawn), the figure is 18% (active).
The same measure for `Nc1ccc(-c2nc3ccc(-c4nc5ccc(N)cc5[nH]4)cc3[nH]2)cc1`: 44.6% (active); for `O=C(CCNNC(=O)c1ccncc1)NCc1ccccc1`: 3.1% (active).
Turning to `N#C/C(=C\c1ccc(O)c(O)c1)C(=O)NCCCc1ccccc1`, the inhibition was 21% (active).
The same measure for `Cc1cccc(C)c1OCC(C)N` (stereo not drawn): -0.4%.
Regarding `CC(C)N(CCC(=O)c1ccc2ccccc2c1)Cc1ccccc1`, the inhibition is -1.7%.
The same measure for `O=C1Nc2ccc(I)cc2/C1=C/c1cc(Br)c(O)c(Br)c1`: 1.3% (active); for `NC(=O)NO`: -13.4%; for `OC[C@H]1O[C@@H](n2cnc3c(NC4CCCCC4)ncnc32)[C@H](O)[C@@H]1O`: 4.8% (active).
The same measure for `CN1C(C(=O)Nc2ccccn2)=C(O)c2ccccc2S1(=O)=O`: -4.7%.
As to `CNCCC=C1c2ccccc2CCc2ccccc21`, the inhibition is 2.3% (active).
The same measure for `C[C@H](NC(=O)/C(C#N)=C/c1ccc(O)c(O)c1)c1ccccc1`: 24.4% (active).
As for `CC(=O)Oc1cc(C(C)C)c(OCCN(C)C)cc1C`, the figure is 0.4% (active).
As for `NC(=O)c1cccc(N)c1`, the figure is 2.2% (active); as for `COc1ccc(CN(CCN(C)C)c2ccccn2)cc1`, 1.5% (active); as for `O=C1NCc2c1c1c3ccccc3[nH]c1c1[nH]c3ccccc3c21`, 2.6% (active).
In the case of `CCOC(=O)N1CCC(=C2c3ccc(Cl)cc3CCc3cccnc32)CC1`, the inhibition was -1.5%.
The same measure for `CC(C)(CO)Cc1cc(C(C)(C)C)c(O)c(C(C)(C)C)c1`: 4.9% (active); for `CCCCCCCC/C=C\CCCCCCCC(=O)NCCc1ccc(O)c(O)c1`: -7.8%.
The same measure for `COc1ccc(C2CNC(=O)C2)cc1OC1CCCC1` (stereo not drawn): -7.5%; for `CCC(=O)c1ccc2c(c1)N(CCCN(C)C)c1ccccc1S2`: 20.9% (active).
The same measure for `C#C[C@]1(O)CC[C@H]2[C@@H]3CCC4=Cc5oncc5CC4(C)[C@H]3CCC21C` (stereo partly drawn): 3.6% (active); for `CCCCCCC/C=C\CCCCCCCCC(=O)O`: -3.4%; for `Cc1ccc2c(c1)C(N1CCN(C)CC1)=Nc1cccnc1N2`: 15.5% (active).
Turning to `O=c1[nH]c2ccccc2c2ccccc12`, the inhibition is -9.8%.
